Experimental data: article PMC4336329 (PLoS ONE, 2015)
In all, about 310,000 compounds went through this assay and about 14,000 (4.5%) showed an effect of 50% or more. Effects have a minus sign here. The sample holds strong results, similar compounds and a random draw of the others, so the mix is not that of the screen.

Molecular target: human ether-à-go-go-related gene (hERG) potassium channel (human, UniProt Q12809)
Experiment: primary screen, population patch clamp on CHO cells stably expressing hERG; higher = less effect of the substance
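Further: peak tail current of the secondary pulse compared with the same well before compound.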

human ether-à-go-go-related gene (hERG) potassium channel, sequence (Q12809 whole entry, looked up): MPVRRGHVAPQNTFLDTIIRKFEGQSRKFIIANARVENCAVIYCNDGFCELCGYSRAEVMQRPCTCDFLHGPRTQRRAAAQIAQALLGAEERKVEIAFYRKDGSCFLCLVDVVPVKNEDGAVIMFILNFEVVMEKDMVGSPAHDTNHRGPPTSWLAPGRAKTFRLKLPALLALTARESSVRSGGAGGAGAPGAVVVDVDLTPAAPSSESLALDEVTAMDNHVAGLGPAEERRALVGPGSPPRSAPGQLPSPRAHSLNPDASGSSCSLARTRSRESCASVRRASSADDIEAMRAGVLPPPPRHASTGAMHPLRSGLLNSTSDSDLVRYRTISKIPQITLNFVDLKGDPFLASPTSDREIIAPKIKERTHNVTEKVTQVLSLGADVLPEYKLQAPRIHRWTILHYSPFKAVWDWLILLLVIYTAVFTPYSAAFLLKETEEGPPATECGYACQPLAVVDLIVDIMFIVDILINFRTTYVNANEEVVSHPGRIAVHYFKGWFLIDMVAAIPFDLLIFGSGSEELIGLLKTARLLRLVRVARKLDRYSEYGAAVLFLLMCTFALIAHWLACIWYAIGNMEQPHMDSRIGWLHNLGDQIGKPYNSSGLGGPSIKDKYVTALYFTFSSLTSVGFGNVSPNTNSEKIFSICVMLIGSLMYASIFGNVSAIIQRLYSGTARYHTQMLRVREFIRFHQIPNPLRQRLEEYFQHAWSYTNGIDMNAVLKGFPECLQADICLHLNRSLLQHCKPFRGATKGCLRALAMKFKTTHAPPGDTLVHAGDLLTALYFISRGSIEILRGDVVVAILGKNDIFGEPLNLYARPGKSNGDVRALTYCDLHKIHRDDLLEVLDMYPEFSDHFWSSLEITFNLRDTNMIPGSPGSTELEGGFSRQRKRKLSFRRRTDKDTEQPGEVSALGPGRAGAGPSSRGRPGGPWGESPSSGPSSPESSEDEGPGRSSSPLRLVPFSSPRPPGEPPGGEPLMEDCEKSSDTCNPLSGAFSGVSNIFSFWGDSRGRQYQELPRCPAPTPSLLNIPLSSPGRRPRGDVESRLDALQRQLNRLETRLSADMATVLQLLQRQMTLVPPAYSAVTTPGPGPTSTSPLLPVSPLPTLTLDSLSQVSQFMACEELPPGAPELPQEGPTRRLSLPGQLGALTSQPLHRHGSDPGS

SMILES	hERG current change (%, negative = inhibition) at 10uM
Cc1ccc(Cl)cc1NC(=S)N(CCCN1CCN(C)CC1)Cc1ccco1	-52.3%
CC1=CC(=O)CC(C)(C)C1(O)/C=C/C(C)=C/C(=O)O (stereo not shown)	5.43%
Cc1occc1C(=O)NNC1=CC(=O)CC(C)(C)C1	13.3%
COc1ccccc1-c1csc(NC(=O)c2cc(-c3cccs3)nc3ccccc23)n1	8.88%
CCOC(=O)C1(CCc2ccccc2)CCN(C(=O)c2cc(C)nc(C)n2)CC1	-11%
CNC(=O)c1c(C)nn(-c2ccc(F)c(Cl)c2)c1-c1cc(C)on1	4.71%
O=C(C1CCC1)N1CCC(O)(c2cccc(F)c2)CC1	14.6%
CC1(C)Cc2c(C#N)c(NCCCO)nc(-c3ccccc3)c2CO1	-56%
O=C(CSc1nnc2n1CCCN2)c1ccc([N+](=O)[O-])cc1	-49.8%
Brc1cc(Br)c2ncnc(N3CCCCC3)c2c1	-11.8%
CS(=O)(=O)c1ccc(C(=O)OCC(=O)NC(=O)C2CCCCC2)cc1[N+](=O)[O-]	28.1%
CSCCC(NC(=O)C12CC3CC(CC(C3)C1)C2)C(=O)OCC(=O)c1ccccc1 (stereo not shown)	12.7%
O=C1CCCc2c1cc(C(=O)O)c(=O)n2-c1ccccc1	13.9%
COc1ccc(OC)c(NC(=O)c2ccccc2SC)c1	-40.2%
CC(=O)c1cccc(OCC(O)CNCCOc2ccc(C)cc2)c1 (stereo not shown)	-36.5%
COc1ccccc1C1CCN(Cc2ccccc2Cl)CC1	-3.3%
CN(CC(=O)Nc1ccc(N2CCOCC2)cc1)C(=O)c1cc(F)c(F)cc1Cl	-38.3%
O=C1OC(CC(=O)N(Cc2nnc(-c3ccc(Cl)cc3)o2)C2CC2)c2ccccc21 (stereo not shown)	-67.8%
O=C(CCN1CCN(CC(=O)Nc2ccccc2Cl)CC1)Nc1ccccc1F	-69.1%
C=CCNCC(O)COc1ccc(C(C)=O)cc1OC.O=C(O)C(=O)O (stereo not shown)	-6.16%
CCOc1ccc(-n2c(=O)c3c4c(sc3n(CC(=O)NCCCOC)c2=O)CCCCC4)cc1	-1.22%
CC12CCC(=O)N1C(C(=O)N1CCN(S(=O)(=O)c3ccc(F)c(F)c3)CC1)CS2 (stereo not shown)	-53.7%

SMILES	hERG current change (%, negative = inhibition) at 10uM
CCN1CCN(Cc2ccc(NC(=O)c3ccc(C)c(NC(=O)N4CCNC4=O)c3)cc2C(F)(F)F)CC1	1.09%
CC(=O)N(C)c1ccc(N2CCOCC2)c2c1C(=O)c1ccccc1C2=O	-0.974%
Cc1cc(Cl)ccc1C(=O)C1CCCN(C(=O)c2cnn(C(C)C)c2)C1 (stereo not shown)	-17.7%
CC(C)CCNC(=O)[C@H](CSCc1ccccc1)N1Cc2ccccc2C1=O	-61%
O=c1[nH]c(=S)n(C2CC2)c(O)c1C=Nc1cccc(C(F)(F)F)c1	12.8%
CC(=O)OC[C@H]1O[C@@H](n2ccc(=O)[nH]c2=S)C(OC(C)=O)C1OC(C)=O (stereo partly shown)	-4.01%
N/C(=N\OC(=O)/C=C/c1ccc(Br)cc1)c1ccccn1	-6.37%
COc1ccc2cc3cc(C(=O)NCc4ccccn4)oc3nc2c1	12.1%
COCCN(Cc1cc2cc(C)ccc2[nH]c1=O)S(=O)(=O)c1ccc(Cl)cc1	16.4%
CCOC(=O)N1CCN(C(=O)/C(=C/c2ccc(OC)cc2)NC(=O)c2ccccc2)CC1	-68.4%
CC1CC(C)CN(CCOc2ccccc2-c2ccccc2)C1.O=C(O)C(=O)O (stereo not shown)	-68.5%
Cl.c1ccc(-c2nc(NCc3ccco3)c3ccccc3n2)cc1	-33.4%
COc1ccc(OC)c(C(O)c2coc3ccc(O)c(CN(C)C)c23)c1 (stereo not shown)	-17%
CC1(c2nnc(-c3cccc(Cl)c3)o2)CC(c2ccc(F)cc2)=NO1 (stereo not shown)	-8.47%
CCN(CC)c1ncnc2c1ncn2Cc1c(Cl)cccc1Cl	2.93%
COCCn1c(-c2ccco2)csc1=Nc1cccnc1.Cl	-3.9%
COc1ccc(-c2nn(-c3ccccc3)cc2C(=O)NC(=S)N2CCOCC2)cc1OC	30.1%
O=C(Nc1cccc2ccccc12)NC1CCCCC1O (stereo not shown)	0.227%
CC12CCC(C(=O)n3c1nc1ccccc13)C2(C)C (stereo not shown)	-3.14%
O=C(Nc1cccc(-c2cccc(F)c2)c1)C1CCN(C2CCOCC2)CC1	-75%
CN(C)c1cc(NC(=O)CNC(C)(C)CC(C)(C)C)c2ccccc2n1.O=C(O)C(=O)O	-69.9%
COc1ccc(-c2c(C#N)c(C)nc3c2C(=O)c2ccccc2-3)cc1	-3.8%

SMILES	hERG current change (%, negative = inhibition) at 10uM
COCCN(C(=S)Nc1ccc(C)cc1)C(C)c1cccnc1 (stereo not shown)	-22.9%
CCn1c(=O)c2c(nc3n2CCCN3CCc2ccccc2)n(C)c1=O	-21.2%
CC(O)CNC(=O)c1ccc(-c2nn(C)c(=O)c3ccccc23)cc1 (stereo not shown)	-0.479%
O=C(NCCCN1CCOCC1)c1ccc(-n2nc(C(F)(F)F)cc2-c2cccs2)cc1	-80.4%
COc1cc(OC)c(C(=O)Nc2cc(Cl)ccc2-n2cncn2)cc1OC	-55%
CCN(c1ccccc1)S(=O)(=O)c1ccc(Cl)c(C(=O)OCC(=O)c2[nH]c(C)c(C(C)=O)c2C)c1	-22.6%
NC(=O)CC(NC(=O)c1ccc(Br)cc1)c1ccc(N2CCCCCC2)c([N+](=O)[O-])c1 (stereo not shown)	-7.79%
C/C(=N\O)c1ccc2c3ccccc3n(C)c2c1	25.3%
C/C=C/c1ccc(OCC(O)CNCC(c2ccc(OC)cc2)N(C)C)c(OC)c1.O=C(O)C(=O)O (stereo not shown)	-66.5%
COc1cccc(CNC(=O)CN(C)S(=O)(=O)c2ccc3c(c2)n(C)c(=O)c(=O)n3C)c1	10.3%
CCOC(=O)N1CCC(n2c(SCC(=O)NCc3ccccc3)nc3ccccc3c2=O)CC1	-46.6%
CCN(CC)C(=O)c1c[nH]c2ccc(S(=O)(=O)Nc3cc(C)cc(C)c3)cc2c1=O	-0.741%
Cc1c(C)n(CCCN(C)C)c2ncnc(NCc3ccccc3)c12	-13.9%
COc1cc(/C=N/Nc2nc(Nc3ccccc3)nc(N3CCOCC3)n2)ccc1OC(=O)c1ccco1	13.6%
COc1ccc(CNC(=O)c2ccc(CS(=O)Cc3cccc(Cl)c3)o2)cc1 (stereo not shown)	-37.5%
CCN(CC(=O)Nc1ccc2c(c1)OCCO2)Cc1cc(=O)n2ccsc2n1	3.88%
O=C(O)c1ccc(N(c2ccccc2)c2ccccc2)cc1	2.69%
COc1ccc(CNC(=O)Cn2nc([N+](=O)[O-])c(Br)c2C)cc1OC	-10.2%
COc1ccc(CCNC(=O)CNCC2CCCO2)cc1OC.O=C(O)C(=O)O (stereo not shown)	14.1%
CC(=O)c1cccc(CN2CCC(n3nccc3NC(=O)CCOc3ccccc3)CC2)c1	-3.2%
CC1CCN(Cc2c(C(=O)N3CCc4ccccc4C3)nc3ccc(Cl)cn23)CC1	-31.7%
Cc1ccccc1CNc1nnnn1C	12.4%

SMILES	hERG current change (%, negative = inhibition) at 10uM
O=C(CN1CCN(Cc2ccccc2)CC1)N/N=C/c1ccco1	-5.43%
O=C(c1cc(COc2ccc(F)cc2F)on1)N1CCSCC1	-11.7%
CCN(CC)CCN(C(=O)c1ccccc1OC)c1nc2ccc(F)cc2s1.Cl	-68.3%
O=C(NCCc1nc2ccccc2[nH]1)c1ccco1	2.94%
Cc1oc(-c2ccc(Cl)cc2)nc1CN1CCCC(C(=O)N2CCN(C(=O)c3ccco3)CC2)C1 (stereo not shown)	-89.5%
CCc1ccccc1NS(=O)(=O)c1cc(C)ccc1OC	-5.89%
COCc1cc(C)nc(SCC(=O)Nc2ccc3c(c2)OCCO3)c1C#N	13.4%
O=C(Nc1ccc(N2CCN(C(=O)c3ccccc3)CC2)c(Cl)c1)c1ccc(Br)o1	-58.2%
O=C(C1=C[C@@H](C2CC2)C[C@@H](OCCCCO)O1)N1CCN(Cc2ccc3c(c2)OCO3)CC1	-11.1%
Br.O=C(CN1CCSC1=NCc1ccccc1)c1ccc(Cl)c(Cl)c1	-17.7%
CCCNC(=O)CN(CCc1ccccc1)S(C)(=O)=O	8.94%
O=C(O)c1cc2ccc3ccccc3c2[nH]1	1.56%
COc1ccc(N2CCN(C(=O)c3ccccc3)CC2)c([N+](=O)[O-])c1	-67.7%
CC1CCC(NC(=O)C(Cc2ccccc2)n2cccc2)CC1 (stereo not shown)	-14.9%
CCCCN(CC)CCNC(=S)Nc1ccc2nc(N3CCN(C)CC3)cc(C)c2c1	-0.781%
O=C(CN1CCOCC1)Nc1cc([N+](=O)[O-])ccc1Cl	-17%
CCOC(=O)C1CCCN(CCC(=O)Nc2c(C(=O)OC)[nH]c3cc(OC)ccc23)C1 (stereo not shown)	-59.6%
Cc1cc(-n2cccn2)ccc1CN1CCN(C2CCCC2)C(CCO)C1 (stereo not shown)	-73.5%
CCOC(=O)c1c(C)c(C(=O)NCCN2CCOCC2)c(C)n1C	15.1%
